# Tests used:
# Assay in all cases: cross-linking mass spectrometry
# Details in all cases: DSBSO, in cells or nuclear extract, not told apart
# USP39 = USP39 (UniProt Q53GS9)
# SF1 = SF1 (UniProt Q15637)
# SF3A1 = SF3A1 (UniProt Q15459)
# SF3B3 = SF3B3 (UniProt Q15393)
# SF3B2 = SF3B2 (UniProt Q13435)
# SMC4 = SMC4 (UniProt Q9NTJ3)
# SNRPD1 = SNRPD1 (UniProt P62314)
# SNRPD3 = SNRPD3 (UniProt P62318)
# SNU13 = SNU13 (UniProt P55769)
# SPC25 = SPC25 (UniProt Q9HBM1)
# SPG11 = SPG11 (UniProt Q96JI7)
# STAT5B = STAT5B (UniProt P51692)
# STK24 = STK24 (UniProt Q9Y6E0)
# SYMPK = SYMPK (UniProt Q92797)
# THOC1 = THOC1 (UniProt Q96FV9)
# THOC3 = THOC3 (UniProt Q96J01)
# THOC7 = THOC7 (UniProt Q6I9Y2)
# THRAP3 = THRAP3 (UniProt Q9Y2W1)
# TMED2 = TMED2 (UniProt Q15363)
# TMED4 = TMED4 (UniProt Q7Z7H5)
# TMED7 = TMED7 (UniProt Q9Y3B3)
# TMED9 = TMED9 (UniProt Q9BVK6)
# TSNAX = TSNAX (UniProt Q99598)
# TXLNG = TXLNG (UniProt Q9NUQ3)
# UBE2I = UBE2I (UniProt P63279)
# UQCRC2 = UQCRC2 (UniProt P22695)
# UXT = UXT (UniProt Q9UBK9)
# VIRMA = VIRMA (UniProt Q69YN4)
# VPS35 = VPS35 (UniProt Q96QK1)
# YWHAB = YWHAB (UniProt P31946)
# YWHAG = YWHAG (UniProt P61981)
# YWHAH = YWHAH (UniProt Q04917)
# YWHAZ = YWHAZ (UniProt P63104)
# ZC3H4 = ZC3H4 (UniProt Q9UPT8)
# Sequence of TMED10, P49755 (P49755 whole entry): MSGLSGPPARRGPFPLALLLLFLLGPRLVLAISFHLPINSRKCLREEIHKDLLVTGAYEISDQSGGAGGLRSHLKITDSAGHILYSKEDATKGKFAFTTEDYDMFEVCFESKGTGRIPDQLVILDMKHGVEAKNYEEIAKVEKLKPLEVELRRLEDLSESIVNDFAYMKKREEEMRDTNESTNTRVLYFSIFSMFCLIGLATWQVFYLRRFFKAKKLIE
# Sequence of SF3A3, Q12874 (Q12874 whole entry): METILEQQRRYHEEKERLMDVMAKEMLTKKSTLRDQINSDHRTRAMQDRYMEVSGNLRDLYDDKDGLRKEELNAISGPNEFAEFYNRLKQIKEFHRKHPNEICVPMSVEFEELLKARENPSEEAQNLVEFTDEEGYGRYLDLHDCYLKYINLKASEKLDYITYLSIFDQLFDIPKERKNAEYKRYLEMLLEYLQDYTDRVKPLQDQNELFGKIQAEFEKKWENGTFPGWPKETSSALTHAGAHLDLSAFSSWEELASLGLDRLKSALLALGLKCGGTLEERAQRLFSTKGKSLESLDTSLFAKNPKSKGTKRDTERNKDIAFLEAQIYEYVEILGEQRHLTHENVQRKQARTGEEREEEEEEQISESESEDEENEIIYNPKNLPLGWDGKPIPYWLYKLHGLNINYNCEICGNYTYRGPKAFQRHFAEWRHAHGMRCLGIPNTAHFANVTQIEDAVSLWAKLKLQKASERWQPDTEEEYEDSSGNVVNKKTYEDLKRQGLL
# Sequence of THOC5, Q13769 (Q13769 whole entry): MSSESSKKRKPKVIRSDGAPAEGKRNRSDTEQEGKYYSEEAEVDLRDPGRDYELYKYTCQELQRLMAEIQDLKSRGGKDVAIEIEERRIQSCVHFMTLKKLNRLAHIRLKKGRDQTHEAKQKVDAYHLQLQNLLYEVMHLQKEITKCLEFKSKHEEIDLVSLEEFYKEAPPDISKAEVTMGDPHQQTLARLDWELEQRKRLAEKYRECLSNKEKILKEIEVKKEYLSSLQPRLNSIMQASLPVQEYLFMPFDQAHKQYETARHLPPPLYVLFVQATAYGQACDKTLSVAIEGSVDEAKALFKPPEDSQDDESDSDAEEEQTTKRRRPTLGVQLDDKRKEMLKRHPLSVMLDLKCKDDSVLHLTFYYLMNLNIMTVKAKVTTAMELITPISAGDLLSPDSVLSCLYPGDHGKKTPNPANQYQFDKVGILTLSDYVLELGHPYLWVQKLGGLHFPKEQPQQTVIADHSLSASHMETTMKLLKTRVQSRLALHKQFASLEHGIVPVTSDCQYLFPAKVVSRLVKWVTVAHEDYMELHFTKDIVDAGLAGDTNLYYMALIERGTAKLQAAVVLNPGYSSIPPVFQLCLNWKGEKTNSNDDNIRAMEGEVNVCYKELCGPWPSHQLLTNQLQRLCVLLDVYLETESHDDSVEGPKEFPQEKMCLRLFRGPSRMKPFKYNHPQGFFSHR
# Sequence of TMED4 (Q7Z7H5 whole entry): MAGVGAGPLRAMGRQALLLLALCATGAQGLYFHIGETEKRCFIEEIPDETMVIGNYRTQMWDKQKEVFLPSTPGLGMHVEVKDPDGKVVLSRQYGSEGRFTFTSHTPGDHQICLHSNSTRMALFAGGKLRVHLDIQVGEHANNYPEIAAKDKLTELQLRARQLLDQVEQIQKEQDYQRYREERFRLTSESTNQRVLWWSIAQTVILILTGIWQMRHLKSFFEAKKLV
# Sequence of TMED2, Q15363 (Q15363 whole entry): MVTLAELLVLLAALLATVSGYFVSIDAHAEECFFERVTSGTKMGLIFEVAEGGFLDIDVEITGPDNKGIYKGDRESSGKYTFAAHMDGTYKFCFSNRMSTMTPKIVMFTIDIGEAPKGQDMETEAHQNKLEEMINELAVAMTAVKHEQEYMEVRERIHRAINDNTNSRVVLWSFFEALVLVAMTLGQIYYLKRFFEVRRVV
# Sequence of SF3B2, Q13435 (Q13435 whole entry): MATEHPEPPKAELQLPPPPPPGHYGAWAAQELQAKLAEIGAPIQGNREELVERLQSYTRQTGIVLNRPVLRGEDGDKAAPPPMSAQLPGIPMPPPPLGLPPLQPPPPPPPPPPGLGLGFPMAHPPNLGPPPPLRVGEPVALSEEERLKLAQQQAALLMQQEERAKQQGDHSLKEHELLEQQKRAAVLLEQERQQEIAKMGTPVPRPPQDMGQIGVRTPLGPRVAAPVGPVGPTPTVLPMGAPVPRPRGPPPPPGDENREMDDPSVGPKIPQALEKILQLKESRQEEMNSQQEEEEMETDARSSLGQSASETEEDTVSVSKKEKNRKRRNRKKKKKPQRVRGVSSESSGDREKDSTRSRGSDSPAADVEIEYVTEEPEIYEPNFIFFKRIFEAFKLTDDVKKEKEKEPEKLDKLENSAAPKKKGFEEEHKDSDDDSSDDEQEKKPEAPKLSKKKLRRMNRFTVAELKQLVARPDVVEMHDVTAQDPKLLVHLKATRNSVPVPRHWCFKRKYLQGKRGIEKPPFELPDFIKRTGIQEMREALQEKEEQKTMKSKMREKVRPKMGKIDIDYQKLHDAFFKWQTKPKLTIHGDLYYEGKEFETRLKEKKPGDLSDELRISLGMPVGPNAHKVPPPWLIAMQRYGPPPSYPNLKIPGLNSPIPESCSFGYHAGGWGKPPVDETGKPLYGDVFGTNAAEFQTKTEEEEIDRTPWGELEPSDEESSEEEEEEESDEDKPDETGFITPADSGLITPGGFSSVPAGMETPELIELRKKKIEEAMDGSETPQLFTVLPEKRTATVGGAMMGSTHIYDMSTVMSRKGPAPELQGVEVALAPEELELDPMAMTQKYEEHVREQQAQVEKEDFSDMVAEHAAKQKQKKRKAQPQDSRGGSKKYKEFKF
# Sequence of SF3B2 (Q13435 whole entry): as above
# Sequence of YWHAZ (P63104 whole entry): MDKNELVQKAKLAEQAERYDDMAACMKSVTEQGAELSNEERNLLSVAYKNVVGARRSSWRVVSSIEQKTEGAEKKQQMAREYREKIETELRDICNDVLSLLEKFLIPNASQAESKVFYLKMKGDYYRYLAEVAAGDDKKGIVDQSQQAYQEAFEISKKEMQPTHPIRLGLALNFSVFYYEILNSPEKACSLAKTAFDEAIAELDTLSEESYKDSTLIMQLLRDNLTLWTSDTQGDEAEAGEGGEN
# Sequence of SF3B3 (Q15393 whole entry): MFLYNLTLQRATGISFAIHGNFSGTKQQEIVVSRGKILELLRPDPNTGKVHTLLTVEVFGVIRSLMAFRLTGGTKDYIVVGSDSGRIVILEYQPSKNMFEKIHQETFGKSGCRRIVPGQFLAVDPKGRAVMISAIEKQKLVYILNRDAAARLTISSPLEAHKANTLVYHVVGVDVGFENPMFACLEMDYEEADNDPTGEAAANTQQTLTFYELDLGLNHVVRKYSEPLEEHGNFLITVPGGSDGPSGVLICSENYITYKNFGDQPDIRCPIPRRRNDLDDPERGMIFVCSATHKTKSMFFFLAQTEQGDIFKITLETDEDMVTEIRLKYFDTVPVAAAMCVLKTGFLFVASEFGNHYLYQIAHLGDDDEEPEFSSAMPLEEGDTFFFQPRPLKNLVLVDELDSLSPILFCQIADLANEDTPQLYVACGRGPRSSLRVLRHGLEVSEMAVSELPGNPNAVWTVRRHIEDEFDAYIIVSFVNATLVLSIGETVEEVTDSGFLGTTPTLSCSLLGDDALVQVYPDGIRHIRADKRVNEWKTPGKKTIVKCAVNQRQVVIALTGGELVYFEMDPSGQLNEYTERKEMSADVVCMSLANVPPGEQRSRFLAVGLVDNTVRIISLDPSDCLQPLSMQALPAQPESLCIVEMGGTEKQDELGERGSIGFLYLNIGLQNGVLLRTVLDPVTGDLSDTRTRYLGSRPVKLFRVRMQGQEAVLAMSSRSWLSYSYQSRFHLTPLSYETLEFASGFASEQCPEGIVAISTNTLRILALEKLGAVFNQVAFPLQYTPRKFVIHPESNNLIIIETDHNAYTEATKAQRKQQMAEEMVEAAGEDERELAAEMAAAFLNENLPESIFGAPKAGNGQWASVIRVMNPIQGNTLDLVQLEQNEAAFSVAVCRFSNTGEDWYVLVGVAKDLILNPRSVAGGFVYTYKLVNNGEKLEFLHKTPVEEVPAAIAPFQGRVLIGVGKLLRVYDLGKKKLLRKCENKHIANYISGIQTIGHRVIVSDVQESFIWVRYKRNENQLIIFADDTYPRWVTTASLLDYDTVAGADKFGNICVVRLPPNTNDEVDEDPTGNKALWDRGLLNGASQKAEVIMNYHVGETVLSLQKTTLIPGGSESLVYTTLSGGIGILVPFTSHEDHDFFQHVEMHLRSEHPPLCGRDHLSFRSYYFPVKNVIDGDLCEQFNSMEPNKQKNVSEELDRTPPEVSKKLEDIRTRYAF
# Sequence of NDUFAF2, Q8N183 (Q8N183 whole entry): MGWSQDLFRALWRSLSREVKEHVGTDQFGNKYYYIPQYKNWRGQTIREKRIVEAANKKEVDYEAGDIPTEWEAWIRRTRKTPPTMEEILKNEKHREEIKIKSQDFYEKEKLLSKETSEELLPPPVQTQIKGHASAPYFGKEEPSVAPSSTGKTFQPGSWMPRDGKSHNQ
# Sequence of WTAP, Q15007 (Q15007 whole entry): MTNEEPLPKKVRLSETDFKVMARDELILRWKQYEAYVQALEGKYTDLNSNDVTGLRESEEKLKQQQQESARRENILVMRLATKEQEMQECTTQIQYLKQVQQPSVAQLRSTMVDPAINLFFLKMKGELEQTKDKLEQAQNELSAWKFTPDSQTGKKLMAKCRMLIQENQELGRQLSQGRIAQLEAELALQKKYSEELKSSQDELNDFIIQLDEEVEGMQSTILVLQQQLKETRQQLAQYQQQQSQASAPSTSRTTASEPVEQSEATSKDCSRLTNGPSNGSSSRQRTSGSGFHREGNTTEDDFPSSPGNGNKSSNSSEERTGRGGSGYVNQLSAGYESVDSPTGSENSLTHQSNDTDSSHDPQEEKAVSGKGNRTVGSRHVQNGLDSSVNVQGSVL
# Sequence of COX5B, P10606 (P10606 whole entry): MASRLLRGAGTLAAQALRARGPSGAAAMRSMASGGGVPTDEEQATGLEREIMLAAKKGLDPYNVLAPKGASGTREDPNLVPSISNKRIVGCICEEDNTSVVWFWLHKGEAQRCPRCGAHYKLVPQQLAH
substance,measurement,setting,value
"EFTUD2, Q15029",cross-linked residues,USP39,K646 - K308
"IREB2, P48200",cross-linked residues,SF1,K530 - K169
"SF3B2, Q13435",cross-linked residues,SF3A1,K275 - K55
same,cross-linked residues,SF3B3,K486 - K965
"SF3A2, Q15428",cross-linked residues,SF3A1,K190 - K264
"SF3A3, Q12874",cross-linked residues,SF3B2,K69 - K280
same,cross-linked residues,SF3B3,K496 - K974
"SF3B1, O75533",cross-linked residues,SF3B2,K1292 - K486
"NCAPH, Q15003",cross-linked residues,SMC4,K725 - K99
"SNRPB, P14678",cross-linked residues,SNRPD1,K54 - K44
"SNRPC, P09234",cross-linked residues,SNRPD3,K52 - K78
"PRPF6, O94906",cross-linked residues,SNU13,K775 - K113
"TBC1D9B, Q66K14",cross-linked residues,SPC25,K1066 - K90
"RPS16, P62249",cross-linked residues,SPG11,K60 - K942
"STAT5A, P42229",cross-linked residues,STAT5B,K86 - K86
"PDCD10, Q9BUL8",cross-linked residues,STK24,K70 - K347
"CSTF2, P33240",cross-linked residues,SYMPK,K189 - K490
"THOC7, Q6I9Y2",cross-linked residues,THOC1,K32 - S2
"THOC5, Q13769",cross-linked residues,THOC3,K223 - K171
same,cross-linked residues,THOC7,K223 - K159
"NDUFAF2, Q8N183",cross-linked residues,THRAP3,K57 - K668
"TMED10, P49755",cross-linked residues,TMED2,K145 - K129
same,cross-linked residues,TMED4,K145 - K152
same,cross-linked residues,TMED7,K169 - K91
"TMED2, Q15363",cross-linked residues,TMED4,K129 - K152
same,cross-linked residues,TMED9,K129 - K160
"TSN, Q15631",cross-linked residues,TSNAX,K219 - K269
"TXLNA, P40222",cross-linked residues,TXLNG,K216 - K191
"RANBP2, P49792",cross-linked residues,UBE2I,K2687 - K49
"COX5B, P10606",cross-linked residues,UQCRC2,K57 - K23
"PDRG1, Q9NUG6",cross-linked residues,UXT,K36 - K48
"ZC3H13, Q5T200",cross-linked residues,VIRMA,K1535 - K576
"WTAP, Q15007",cross-linked residues,VIRMA,K268 - K399
"VPS26A, O75436",cross-linked residues,VPS35,K30 - K44
"YWHAQ, P27348",cross-linked residues,YWHAB,K85 - K11
"YWHAB, P31946",cross-linked residues,YWHAG,K87 - K10
"YWHAZ, P63104",cross-linked residues,YWHAH,K9 - K91
"YWHAG, P61981",cross-linked residues,YWHAZ,K77 - K9
"YWHAE, P62258",cross-linked residues,YWHAZ,K12 - K68
"WDR82, Q6UXN9",cross-linked residues,ZC3H4,K181 - K935
